# Reference: PubChem BioAssay AID1159580 (chemical genetic matrix, 2015)
# Hit rate of the full screen: of about 5,500 compounds, about 2,000 (36%) were called active. Not shown: some 18% with an inconclusive outcome. This is one part of the list. A number with no mark means an inactive call. No stated cut-off is given here; in the data, active means normalized growth mostly below about 0.91 (no sharp cut-off); inconclusive means no clear call, values can overlap the other calls; inactive means mostly above about 0.92.
# Assay: chemical genetic growth profiling, strain panel (AID 1159580);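 further: tested at 20 µM; growth read once vehicle control cultures reached saturation at 30 °C; 1 = growth at the plate median or of vehicle wells; lower values mean less growth of the strain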
# Details: growth OD
compound,measurement,setting,value
COc1ccc(-c2coc3c(O)c(OC)ccc3c2=O)cc1,normalized growth,"S. cerevisiae deletion strains, locus YKL009W, strain mrt4, hits give low values",0.865 (active)
same,normalized growth,"S. cerevisiae deletion strains, locus YKL068W, hits give low values",0.94 (active)
same,normalized growth,"S. cerevisiae deletion strains, locus YKL085W, strain MDH1 (second series), hits give low values",0.935
same,normalized growth,"S. cerevisiae deletion strains, locus YKL085W, strain MDH1, hits give low values",0.935
same,normalized growth,"S. cerevisiae deletion strains, locus YKL160W, strain elf1, hits give low values",0.869 (active)
same,normalized growth,"S. cerevisiae deletion strains, locus YKL190W, strain CNB1, hits give low values",0.932
same,normalized growth,"S. cerevisiae deletion strains, locus YKR001C, strain vps1, hits give low values",0.82 (active)
same,normalized growth,"S. cerevisiae deletion strains, locus YKR026C, strain gcn3, hits give low values",0.967
same,normalized growth,"S. cerevisiae deletion strains, locus YKR091W, strain srl3, hits give low values",0.961
same,normalized growth,"S. cerevisiae deletion strains, locus YLL001W, strain dnm1, hits give low values",0.914
same,normalized growth,"S. cerevisiae deletion strains, locus YLL026W, hits give low values",0.966
same,normalized growth,"S. cerevisiae deletion strains, locus YLL041C, strain sdh2, hits give low values",0.956
same,normalized growth,"S. cerevisiae deletion strains, locus YLR027C, strain aat2, hits give low values",0.964
same,normalized growth,"S. cerevisiae deletion strains, locus YLR039C, strain RIC1, hits give low values",0.491 (active)
same,normalized growth,"S. cerevisiae deletion strains, locus YLR058C, strain SHM2, hits give low values",0.9
same,normalized growth,"S. cerevisiae deletion strains, locus YLR102C, strain apc9, hits give low values",0.941
same,normalized growth,"S. cerevisiae deletion strains, locus YLR113W, strain HOG1, hits give low values",0.994
same,normalized growth,"S. cerevisiae deletion strains, locus YLR221C, strain rsa3, hits give low values",0.957
same,normalized growth,"S. cerevisiae deletion strains, locus YLR258W, strain gsy2, hits give low values",0.925
same,normalized growth,"S. cerevisiae deletion strains, locus YLR262C, strain YPT6 (second series), hits give low values",0.736 (active)
same,normalized growth,"S. cerevisiae deletion strains, locus YLR268W, strain sec22, hits give low values",0.766 (active)
same,normalized growth,"S. cerevisiae deletion strains, locus YLR320W, strain mms22, hits give low values",0.827 (active)
same,normalized growth,"S. cerevisiae deletion strains, locus YLR330W, strain CHS5, hits give low values",0.838 (active)
same,normalized growth,"S. cerevisiae deletion strains, locus YLR342W, strain FKS1 (second series), hits give low values",0.843
same,normalized growth,"S. cerevisiae deletion strains, locus YLR342W, strain FKS1, hits give low values",0.963
same,normalized growth,"S. cerevisiae deletion strains, locus YLR357W, strain rsc2, hits give low values",0.899
same,normalized growth,"S. cerevisiae deletion strains, locus YLR370C, strain arc18, hits give low values",0.974
same,normalized growth,"S. cerevisiae deletion strains, locus YLR371W, strain rom2, hits give low values",0.922
same,normalized growth,"S. cerevisiae deletion strains, locus YLR384C, strain iki3, hits give low values",0.989
same,normalized growth,"S. cerevisiae deletion strains, locus YLR418C, strain cdc73, hits give low values",0.722 (active)
same,normalized growth,"S. cerevisiae deletion strains, locus YML016C, strain PPZ1, hits give low values",0.925
same,normalized growth,"S. cerevisiae deletion strains, locus YML032C, strain rad52, hits give low values",0.862 (active)
same,normalized growth,"S. cerevisiae deletion strains, locus YML120C, strain ndi1, hits give low values",0.893 (active)
same,normalized growth,"S. cerevisiae deletion strains, locus YML124C, strain tub3, hits give low values",0.937
same,normalized growth,"S. cerevisiae deletion strains, locus YMR058W, strain fet3, hits give low values",0.952
same,normalized growth,"S. cerevisiae deletion strains, locus YMR078C, strain ctf18, hits give low values",0.864 (active)
same,normalized growth,"S. cerevisiae deletion strains, locus YMR125W, strain sto1, hits give low values",0.964
same,normalized growth,"S. cerevisiae deletion strains, locus YMR129W, hits give low values",0.969
same,normalized growth,"S. cerevisiae deletion strains, locus YMR205C, strain PFK2, hits give low values",0.824 (active)
same,normalized growth,"S. cerevisiae deletion strains, locus YMR223W, strain ubp8, hits give low values",0.881 (active)
same,normalized growth,"S. cerevisiae deletion strains, locus YMR231W, strain pep5, hits give low values",0.987
same,normalized growth,"S. cerevisiae deletion strains, locus YMR307W, strain GAS1, hits give low values",0.58 (active)
same,normalized growth,"S. cerevisiae deletion strains, locus YNL067W, strain RPL9B, hits give low values",0.959
same,normalized growth,"S. cerevisiae deletion strains, locus YNL071W, strain lat1, hits give low values",0.571 (active)
same,normalized growth,"S. cerevisiae deletion strains, locus YNL128W, strain TEP1, hits give low values",0.889
same,normalized growth,"S. cerevisiae deletion strains, locus YNL183C, strain NPR1, hits give low values",0.952
same,normalized growth,"S. cerevisiae deletion strains, locus YNL209W, strain ssb2, hits give low values",0.948
same,normalized growth,"S. cerevisiae deletion strains, locus YNL233W, strain BNI4, hits give low values",0.879
same,normalized growth,"S. cerevisiae deletion strains, locus YNL248C, strain rpa49, hits give low values",0.965
same,normalized growth,"S. cerevisiae deletion strains, locus YNL250W, strain rad50, hits give low values",0.928
same,normalized growth,"S. cerevisiae deletion strains, locus YNL271C, strain bni1, hits give low values",0.941
same,normalized growth,"S. cerevisiae deletion strains, locus YNL298W, strain CLA4, hits give low values",0.904 (active)
same,normalized growth,"S. cerevisiae deletion strains, locus YNL307C, strain MCK1, hits give low values",0.595 (active)
same,normalized growth,"S. cerevisiae deletion strains, locus YNL322C, strain KRE1 (second series), hits give low values",0.839 (active)
same,normalized growth,"S. cerevisiae deletion strains, locus YNL322C, strain KRE1, hits give low values",0.939
same,normalized growth,"S. cerevisiae deletion strains, locus YNR049C, strain mso1, hits give low values",0.995
same,normalized growth,"S. cerevisiae deletion strains, locus YNR052C, strain pop2, hits give low values",0.925
same,normalized growth,"S. cerevisiae deletion strains, locus YOL012C, strain htz1",0.727
same,normalized growth,"S. cerevisiae deletion strains, locus YOL147C, strain pex11, hits give low values",0.836 (active)
same,normalized growth,"S. cerevisiae deletion strains, locus YOR001W, strain rrp6, hits give low values",0.974
same,normalized growth,"S. cerevisiae deletion strains, locus YOR061W, strain CKA2, hits give low values",0.912
same,normalized growth,"S. cerevisiae deletion strains, locus YOR069W, strain VPS5, hits give low values",0.941
same,normalized growth,"S. cerevisiae deletion strains, locus YOR070C, strain gyp1, hits give low values",0.994
same,normalized growth,"S. cerevisiae deletion strains, locus YOR080W, strain dia2, hits give low values",0.992
same,normalized growth,"S. cerevisiae deletion strains, locus YOR083W, strain WHI5, hits give low values",0.902
same,normalized growth,"S. cerevisiae deletion strains, locus YOR106W, strain vam3, hits give low values",0.882
same,normalized growth,"S. cerevisiae deletion strains, locus YOR136W, strain idh2, hits give low values",0.927
same,normalized growth,"S. cerevisiae deletion strains, locus YOR144C, strain elg1, hits give low values",0.894 (active)
same,normalized growth,"S. cerevisiae deletion strains, locus YOR184W, strain ser1, hits give low values",0.708 (active)
same,normalized growth,"S. cerevisiae deletion strains, locus YOR231W, strain MKK1, hits give low values",1.02
same,normalized growth,"S. cerevisiae deletion strains, locus YOR265W, strain rbl2, hits give low values",0.984
same,normalized growth,"S. cerevisiae deletion strains, locus YOR270C, strain vph1, hits give low values",0.888
same,normalized growth,"S. cerevisiae deletion strains, locus YOR290C, strain snf2, hits give low values",0.807 (active)
same,normalized growth,"S. cerevisiae deletion strains, locus YOR316C, strain cot1, hits give low values",0.943
same,normalized growth,"S. cerevisiae deletion strains, locus YPL051W, strain arl3, hits give low values",0.87 (active)
same,normalized growth,"S. cerevisiae deletion strains, locus YPL078C, strain atp4, hits give low values",0.836 (active)
same,normalized growth,"S. cerevisiae deletion strains, locus YPL106C, strain sse1, hits give low values",0.903
same,normalized growth,"S. cerevisiae deletion strains, locus YPL240C, strain hsp82, hits give low values",0.946
same,normalized growth,"S. cerevisiae deletion strains, locus YPL256C, strain CLN2, hits give low values",0.989
same,normalized growth,"S. cerevisiae deletion strains, locus YPR119W, strain clb2, hits give low values",0.928 (active)
same,normalized growth,"S. cerevisiae deletion strains, locus YPR141C, strain kar3, hits give low values",0.932
same,normalized growth,"S. cerevisiae deletion strains, locus YPR163C, strain tif3, hits give low values",0.694 (active)
same,normalized growth,"S. cerevisiae deletion strains, locus YPR167C, strain met16, hits give low values",0.926
same,normalized growth,"S. cerevisiae deletion strains, strain wtn01, hits give low values",0.846 (active)
same,normalized growth,"S. cerevisiae strains, strain wild type, hits give low values",0.83 (active)
